# Rows were chosen to be rich in hits. Some 0.32% of all compounds tested hit in one or more screens of this group.
# Yp Topo-I inh: inhibitors of Yersinia pestis topoisomerase I; Y. pestis Topo-I cleavage product accumulation, plate reader; activity, % at 10 µM; hit rate 0.064% among 360,000; AID 504884; in the data active means activity above about 50%, passing the limit was not always enough
# Mtb BioA inh: blocks M. tuberculosis BioA enzyme activity. inhibition, % at 9.99 µM. hit rate 0.096% among 360,000. AID 602481. purified M. tuberculosis BioA enzyme, plate reader; in the data active means inhibition above about 40%
# TcdB GH inh: TcdB glycohydrolase inhibition; P18177; TcdB glycohydrolase enzymatic assay, plate reader; inhibition, % at 9.99 µM; hit rate 0.24% among 350,000; AID 652162; in the data active means inhibition above about 10%
# Numbers stand for hits; n = inactive; x = no result given.
SMILES,Yp Topo-I inh,Mtb BioA inh,TcdB GH inh
O=C(NN=Cc1ccc(F)cc1)c1ccccc1NS(=O)(=O)c1cccs1,n,n,n
Cc1cc(C)cc(C(=O)NCC(=O)OCC(=O)N(C)c2ccccc2)c1,n,x,n
CNC(=O)C[C@@H]1CC[C@@H]2[C@H](COC[C@H](O)CN2C(=O)c2ccccn2)O1,x,n,n
CC(C)CNC(=O)COc1ncnc2ccccc12,n,x,x
COc1ccc(OC)c(CC(=O)NC(c2ccccc2)c2ccccc2)c1,n,n,n
CNC[C@@H]1Oc2ccc(NS(=O)(=O)c3ccc(C)cc3)cc2CC(=O)N([C@H](C)CO)C[C@H]1C,x,n,n
COc1ccc(NC(=O)CN2CCN(c3nc(-c4ccc(F)cc4)cs3)CC2)c(OC)c1,54,x,n
Cc1c(NC(=O)c2ccc(S(=O)(=O)N(C)C)cc2)cccc1-n1cnnn1,n,n,n
CC(C)c1ccc(NC(=O)C[C@H]2CC[C@H]3[C@@H](COc4ccc(NC(=O)c5ccno5)cc4C(=O)N3C)O2)cc1,x,n,n
Fc1cccc(CCN2C(=S)NC[C@@H]2Cc2ccccc2)c1,n,n,n
CCCC(=O)N1CC2(CCN(S(=O)(=O)CC)CC2)c2c(n(C)c3cc(OC)ccc23)[C@@H]1CO,x,x,n
Cc1cc(C)c(C)c(S(=O)(=O)N2CCCCC2C(=O)O)c1C (stereo not drawn),n,n,15
COC(=O)C[C@@H]1C[C@@H]2c3cc(NC(=O)c4cccnc4)ccc3O[C@@H]2[C@H](CO)O1,x,n,n
COc1cc(/C(C)=N/NC(=O)CSc2nnc(C)s2)ccc1O,n,n,11
C[C@H]1CN([C@@H](C)CO)C(=O)c2cccc(NC(=O)Nc3cccc4ccccc34)c2O[C@H]1CN(C)S(C)(=O)=O,x,n,n
O=S(=O)(c1ccccc1)N1CC[C@@H]2[C@H](CO)Nc3ccc(Br)cc3[C@@H]21,x,n,n
CCCn1c(SCC(=O)c2cc(C)n(-c3ccc4c(c3)OCO4)c2C)n[nH]c1=O,n,n,n
CCn1c(C)nc2cc(C(=O)N/N=C/c3ccc(OC)c(O)c3)ccc21,n,x,11
COCCNc1cc(N)c([N+](=O)[O-])cc1[N+](=O)[O-],n,x,11
COC(=O)c1c(C(=O)OC)c(-c2cccc(Cl)c2)n2c1CS(=O)C2 (stereo not drawn),n,x,n
O=C(Cn1nc(C(=O)O)c2ccccc2c1=O)Nc1cc(Cl)cc(Cl)c1,n,n,n
CCOC(=O)c1ccc2c(c1)nc(SCC(=O)N1CCOCC1)n2CC,n,x,n
C[C@H]1CN([C@@H](C)CO)S(=O)(=O)c2ccc(-c3ccncc3)cc2O[C@@H]1CN(C)Cc1ccccc1,x,n,n
COc1ccc(CCNC(=O)CCCn2nc(C)n3ccnc3c2=O)cc1OC,n,n,14
CN(C)C1=NC[C@H](Cc2ccccc2)N1CCCCc1ccccc1,n,n,n
SMILES,Yp Topo-I inh,Mtb BioA inh,TcdB GH inh
COc1cc(C(=O)Nc2scc(-c3ccccc3)c2C(=O)O)cc(OC)c1OC,n,n,13
CO[C@@H]1CN(C)C(=O)c2ccc(NC(=O)c3cnccn3)cc2OC[C@@H](C)N(CCc2ccccc2)C[C@H]1C,x,n,n
O=C(C[C@@H]1CC[C@H]2[C@@H](COC[C@H](O)CN2Cc2ccccc2)O1)NCCc1ccccc1,x,n,n
C[C@H](CO)N1C[C@H](C)[C@H](CN(C)Cc2ccncc2)OCCCC[C@H](C)Oc2ccc(NC(=O)Nc3ccc4c(c3)OCO4)cc2C1=O,x,n,n
CC(C)Cc1[nH]c(=O)c(C#N)c2c1CCC2,n,n,50
COc1cccc(-c2noc(Cn3nc(C(=O)O)c4ccccc4c3=O)n2)c1,54,n,n
O=C(NC1CCCc2c1cnn2-c1cc(F)cc(F)c1)c1cc[n+]([O-])cc1 (stereo not drawn),n,n,n
CN1CCN(C(=O)C[C@H]2C=C[C@H](NC(=O)c3ccc4c(c3)OCO4)[C@H](CO)O2)CC1,x,n,n
Cc1cc(C(=O)Nc2cccc3c2O[C@@H](CN(C)S(=O)(=O)c2cccs2)[C@H](C)CN([C@@H](C)CO)C3=O)n(C)n1,x,n,n
CC(=O)c1cccc(-c2ccnc3c2CC(C(=O)NCc2ccc(F)c(F)c2)O3)c1 (stereo not drawn),n,n,n
Fc1cccc(CCN2C(=S)NC[C@@H]2CC2CCCCC2)c1,52,n,n
COc1ccc(NC(=O)Nc2ccc3c(c2)C(=O)N([C@@H](C)CO)C[C@@H](C)[C@H](CN(C)Cc2ccc4c(c2)OCO4)OCCCC[C@H](C)O3)cc1,x,n,n
COc1ccc(-c2cnc3c(c2)C(=O)N([C@@H](C)CO)C[C@H](C)[C@H](CN(C)C(=O)C2CCCCC2)O3)cc1,x,n,12
O=C(O)c1nn(Cc2ncc(-c3cccc(Cl)c3)o2)c(=O)c2ccccc12,52,n,n
Cc1ccc2nc(-c3ccc(SCC(=O)N4CCc5ccccc54)nc3)[nH]c2c1,n,x,n
COc1ccc(-c2csc(NC(=O)c3ccccc3F)c2C(=O)O)cc1,n,x,11

# Screening results from PubChem BioAssay.
